Data published in the supplement of paper PMC10849652.
The full data set covers some 8,800 targets. This sample favours those with a hit. About 0.5% of all pairs of compound and target were hits.

Legend:
Test in all cases: log2 fold change, soluble protein after heating vs DMSO (PISA); higher = thermal stabilisation; K562 lysate, 10 uM; active = over 0.2 and 3.5 SD of the protein, either way, in both replicates (recomputed)
[1] = compound: CN1CC[C@H](c2c(O)cc(O)c3c(=O)cc(-c4ccccc4Cl)oc23)[C@H](O)C1 [alvocidib]
Summary of the method: (§1)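 K562 pellets were dounce-homogenised in PBS pH 7.4 containing 1 mM MgCl2, and the crude extract, at 1 mg/mL protein, was exposed to 10 μM compound for 30 min. Aliquots were heated for 3 min across 48°C-58°C, pooled, brought to 0.5% NP-40 at 4°C and spun at 21,000xg for 90 min, with the supernatant taken as soluble protein. TMTpro 16plex LC-MS/MS with equalised channel sums quantified that protein. Values are log-two fold changes in thermal stability relative to solvent controls, taken from duplicates.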

[2] = compound: CN1CCc2c(c3ccccc3n2Cc2ccc(C(=O)NO)cc2)C1 [Tubastatin A]
Summary of the method: as §1

[3] = compound: CNC(=O)C1=CC=CC=C1NC2=NC(=NC=C2Cl)NC3=C(C=C(C=C3)N4CCOCC4)OC
Summary of the method: as §1

[4] = compound: CNC(=O)c1ccc(Nc2ncc(C(F)(F)F)c(NCc3nccnc3N(C)S(C)(=O)=O)n2)cc1 [defactinib]
Summary of the method: as §1

[5] = compound: CNc1nc(-c2ccc3c(N)n[nH]c3c2)cc(N2C[C@@H](C(=O)NC3CCCCC3)CC[C@H]2C)n1
Summary of the method: as §1

[6] = compound: COC(=O)N[C@@H](C)CNc1nccc(-c2cn(C(C)C)nc2-c2cc(Cl)cc(NS(C)(=O)=O)c2F)n1 [encorafenib]
Summary of the method: as §1

[7] = compound: COC(=O)[C@H](CCSC)NC(=O)C1=C(C=C(C=C1)NC[C@H](CS)N)C2=CC=CC=C2
Summary of the method: as §1

[8] = compound: COc1cc(Nc2ncc3c(n2)-c2ccc(Cl)cc2C(c2c(F)cccc2OC)=NC3)ccc1C(=O)O [alisertib]
Summary of the method: as §1

[9] = compound: COc1cc2nc(-c3cc(F)ccc3O)nc(N[C@@H]3CNC[C@H]3C(C)(C)O)c2cc1OC
Summary of the method: as §1

[10] = compound: COc1cc2ncnc(Nc3ccc(F)c(Cl)c3)c2cc1OCCCN1CCOCC1 [gefitinib]
Summary of the method: as §1

Measured: log2 fold change

EEF1A1, A0A087WVQ9
inactive: [1] -0.005 | [2] -0.102 | [3] 0.042 | [4] 0.062 | [5] 0.071 | [6] 0.011 | [7] 0.115 | [8] -0.073 | [9] 0.026 | [10] -0.054

EIF1 (UniProt P41567)
inactive: [1] -0.033 | [2] 0.084 | [3] -0.039 | [4] -0.013 | [5] -0.02 | [6] -0.017 | [7] -0.032 | [8] -0.006 | [9] 0.005
active: [10] -0.247

GABPB1 isoform 3 (UniProt Q06547)
UniProt Q06547, sequence (Q06547 whole entry, looked up): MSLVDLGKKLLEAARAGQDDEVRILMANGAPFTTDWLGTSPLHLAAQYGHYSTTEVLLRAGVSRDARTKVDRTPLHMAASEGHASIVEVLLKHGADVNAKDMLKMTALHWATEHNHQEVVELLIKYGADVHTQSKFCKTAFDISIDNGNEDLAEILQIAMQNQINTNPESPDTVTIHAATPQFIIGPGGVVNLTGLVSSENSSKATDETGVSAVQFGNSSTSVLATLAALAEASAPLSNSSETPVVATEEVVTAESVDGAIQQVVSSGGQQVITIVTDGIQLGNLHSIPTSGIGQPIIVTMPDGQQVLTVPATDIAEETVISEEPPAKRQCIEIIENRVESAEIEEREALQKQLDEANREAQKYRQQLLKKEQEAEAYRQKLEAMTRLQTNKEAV
active: [2] -0.299
inactive: [1] -0.013 | [3] -0.055 | [4] -0.025 | [5] -0.039 | [6] -0.006 | [7] 0.099 | [9] 0.016

DUS2 (UniProt Q9NX74)
active: [7] 0.352
inactive: [1] 0.056 | [2] -0.084 | [3] 0.013 | [4] 0.016 | [5] -0.045 | [6] -0.027 | [8] -0.007 | [9] 0.013 | [10] 0.026

ETHE1 (UniProt O95571)
inactive: [1] -0.076 | [2] 0.035 | [3] -0.014 | [4] -0.008 | [5] -0.021 | [6] 0.008 | [7] 0.037 | [8] 0.094 | [9] 0.022 | [10] -0.14

GATAD2A isoform 3 (UniProt Q86YP4)
inactive: [1] -0.028 | [2] -0.045 | [3] 0.015 | [4] 0 | [5] 0.025 | [6] 0.005 | [7] 0.072 | [8] 0.006 | [9] 0.01 | [10] -0.023

FBXO30 (UniProt Q8TB52)
inactive: [1] 0.066 | [2] -0.106 | [3] 0.03 | [4] 0.042 | [5] -0.091 | [6] 0.036 | [7] 0.1 | [8] -0.014 | [9] -0.006 | [10] 0.029

EEF1AKMT4 (UniProt P0DPD7)
UniProt P0DPD7, sequence (P0DPD7 whole entry, looked up): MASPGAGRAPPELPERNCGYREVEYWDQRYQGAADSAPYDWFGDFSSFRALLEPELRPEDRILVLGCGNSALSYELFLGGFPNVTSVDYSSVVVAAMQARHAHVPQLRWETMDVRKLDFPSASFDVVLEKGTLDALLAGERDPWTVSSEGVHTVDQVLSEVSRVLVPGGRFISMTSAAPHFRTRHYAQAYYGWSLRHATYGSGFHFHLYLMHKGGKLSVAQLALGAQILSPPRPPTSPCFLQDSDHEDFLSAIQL
inactive: [1] -0.029 | [2] -0.027 | [3] 0.074 | [4] 0.03 | [5] 0.188 | [6] 0.042 | [7] 0.012 | [8] 0.037 | [9] 0.068 | [10] 0.004

FAM118A (UniProt Q9NWS6)
UniProt Q9NWS6, sequence (Q9NWS6 whole entry, looked up): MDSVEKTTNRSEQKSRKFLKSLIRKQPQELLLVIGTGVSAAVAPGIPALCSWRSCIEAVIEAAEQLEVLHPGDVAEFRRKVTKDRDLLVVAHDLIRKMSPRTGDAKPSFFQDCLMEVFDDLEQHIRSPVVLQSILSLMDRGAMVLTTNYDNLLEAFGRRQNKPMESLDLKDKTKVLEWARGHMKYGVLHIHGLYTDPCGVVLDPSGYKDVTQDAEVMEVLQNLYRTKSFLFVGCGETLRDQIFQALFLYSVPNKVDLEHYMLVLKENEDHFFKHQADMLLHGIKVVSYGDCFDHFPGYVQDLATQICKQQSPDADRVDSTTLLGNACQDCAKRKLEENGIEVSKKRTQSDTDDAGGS
inactive: [1] 0.006 | [2] -0.153 | [3] 0.077 | [4] -0.007 | [5] 0.002 | [6] -0.017 | [7] 0.002 | [8] 0.008 | [9] 0.03 | [10] 0.003

FAM53B (UniProt Q14153)
active: [2] 0.473
inactive: [1] -0.125 | [3] 0.098 | [4] 0.025 | [5] -0.064 | [6] 0.019 | [7] -0.1 | [8] -0.04 | [10] -0.075

EIF2AK2 (UniProt P19525)
UniProt P19525, sequence (P19525 whole entry, looked up): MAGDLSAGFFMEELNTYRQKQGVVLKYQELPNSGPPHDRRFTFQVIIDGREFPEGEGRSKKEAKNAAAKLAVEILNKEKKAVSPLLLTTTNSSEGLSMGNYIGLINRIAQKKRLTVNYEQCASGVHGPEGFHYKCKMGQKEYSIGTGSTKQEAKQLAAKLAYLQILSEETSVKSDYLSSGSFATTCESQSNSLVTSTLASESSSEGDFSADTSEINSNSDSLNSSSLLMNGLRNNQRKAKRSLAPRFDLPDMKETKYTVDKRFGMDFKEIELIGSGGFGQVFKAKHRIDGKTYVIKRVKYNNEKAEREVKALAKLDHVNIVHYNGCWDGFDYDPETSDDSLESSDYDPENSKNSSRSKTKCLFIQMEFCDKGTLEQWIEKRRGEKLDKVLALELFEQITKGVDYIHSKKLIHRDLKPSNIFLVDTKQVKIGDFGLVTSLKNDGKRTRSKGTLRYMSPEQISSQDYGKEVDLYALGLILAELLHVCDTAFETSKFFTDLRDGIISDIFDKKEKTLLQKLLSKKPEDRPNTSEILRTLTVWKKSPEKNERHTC
inactive: [1] 0.004 | [2] -0.099 | [3] 0.091 | [4] 0.049 | [5] 0.083 | [6] 0.087 | [7] 0.153 | [8] 0.003 | [9] 0.029 | [10] -0.055

FAM83D (UniProt Q9H4H8)
inactive: [1] -0.009 | [2] -0.044 | [3] 0.005 | [4] -0.007 | [5] 0.022 | [6] 0.026 | [7] 0.017 | [8] 0.015 | [9] 0.062 | [10] 0.009

ENGASE (UniProt Q8NFI3)
inactive: [1] -0.144 | [2] -0.02 | [3] 0.043 | [4] -0.011 | [5] 0.02 | [6] 0.018 | [7] -0.056 | [8] 0.025 | [9] -0.015 | [10] 0.018

EDC3 (UniProt Q96F86)
UniProt Q96F86, sequence (Q96F86 whole entry, looked up): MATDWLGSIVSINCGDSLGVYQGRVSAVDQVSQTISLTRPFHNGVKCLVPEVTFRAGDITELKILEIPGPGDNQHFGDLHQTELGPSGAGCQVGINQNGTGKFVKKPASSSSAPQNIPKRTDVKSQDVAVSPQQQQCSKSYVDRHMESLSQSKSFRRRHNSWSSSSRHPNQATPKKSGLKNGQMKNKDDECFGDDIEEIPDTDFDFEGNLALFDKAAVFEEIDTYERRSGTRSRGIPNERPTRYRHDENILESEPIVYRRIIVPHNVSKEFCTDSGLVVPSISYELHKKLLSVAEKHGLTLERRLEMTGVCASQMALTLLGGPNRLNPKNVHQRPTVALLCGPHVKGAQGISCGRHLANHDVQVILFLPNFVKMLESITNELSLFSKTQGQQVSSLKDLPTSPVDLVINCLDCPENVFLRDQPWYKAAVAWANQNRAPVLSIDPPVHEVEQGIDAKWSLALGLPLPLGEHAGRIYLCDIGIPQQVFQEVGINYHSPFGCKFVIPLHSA
inactive: [1] -0.045 | [2] -0.1 | [3] 0.003 | [4] 0.009 | [5] 0.038 | [6] 0.019 | [7] -0.071 | [8] 0.025 | [9] -0.02 | [10] -0.042

EPB41 (UniProt P11171)
inactive: [1] 0.044 | [2] -0.02 | [3] 0.011 | [4] 0.015 | [5] -0.067 | [6] 0.01 | [7] -0.001 | [8] 0.02 | [9] -0.036 | [10] 0.007

EDARADD (UniProt Q8WWZ3)
inactive: [1] -0.015 | [2] -0.003 | [3] 0.019 | [4] 0.009 | [5] -0.068 | [6] 0.013 | [7] -0.072 | [8] -0.075 | [9] 0.027 | [10] 0.043

ENSA isoform 3 (UniProt O43768)
inactive: [1] 0.015 | [2] -0.038 | [3] -0.012 | [4] 0.03 | [5] -0.027 | [6] -0.024 | [7] -0.053 | [8] -0.014 | [9] 0.001 | [10] 0.001

FBXO9 (UniProt Q9UK97)
active: [9] -0.402
inactive: [1] 0.099 | [2] -0.006 | [3] -0.015 | [4] 0.104 | [5] 0.037 | [6] 0.078 | [7] -0.042 | [8] -0.011 | [10] 0.04

ERI1 (UniProt Q8IV48)
UniProt Q8IV48, sequence (Q8IV48 whole entry, looked up): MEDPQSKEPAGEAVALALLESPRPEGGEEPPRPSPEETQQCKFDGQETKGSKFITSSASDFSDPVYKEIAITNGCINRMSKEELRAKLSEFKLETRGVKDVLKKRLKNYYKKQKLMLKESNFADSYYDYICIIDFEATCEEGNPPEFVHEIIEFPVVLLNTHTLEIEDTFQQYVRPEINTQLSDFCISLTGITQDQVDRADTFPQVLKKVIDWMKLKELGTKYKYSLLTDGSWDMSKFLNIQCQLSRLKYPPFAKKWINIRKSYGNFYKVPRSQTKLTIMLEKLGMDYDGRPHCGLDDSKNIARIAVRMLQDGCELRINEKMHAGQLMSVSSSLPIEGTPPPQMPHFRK
inactive: [1] 0.008 | [2] 0 | [3] 0.026 | [4] 0.004 | [5] -0.021 | [6] 0.025 | [7] 0.118 | [8] -0.015 | [9] -0.02 | [10] -0.007

EMC7 (UniProt Q9NPA0)
inactive: [1] -0.146 | [2] 0.039 | [3] -0.037 | [4] 0.02 | [5] -0.008 | [6] 0.026 | [7] -0.058 | [8] 0.001 | [9] 0.017 | [10] -0.043

FTSJ1 isoform 2 (UniProt Q9UET6)
UniProt Q9UET6, sequence (Q9UET6 whole entry, looked up): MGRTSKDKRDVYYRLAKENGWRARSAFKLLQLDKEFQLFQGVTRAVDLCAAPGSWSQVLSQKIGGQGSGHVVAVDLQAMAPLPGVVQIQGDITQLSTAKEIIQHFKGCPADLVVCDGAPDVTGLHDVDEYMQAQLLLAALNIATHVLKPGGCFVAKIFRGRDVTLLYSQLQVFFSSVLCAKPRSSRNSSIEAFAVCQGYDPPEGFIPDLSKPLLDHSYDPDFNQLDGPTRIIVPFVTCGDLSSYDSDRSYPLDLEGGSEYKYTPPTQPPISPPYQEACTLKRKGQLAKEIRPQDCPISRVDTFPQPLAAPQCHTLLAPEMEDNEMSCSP
inactive: [1] 0.015 | [4] 0.028 | [6] -0.027 | [7] 0.047 | [9] -0.016

ERG28 (UniProt Q9UKR5)
inactive: [1] 0.304 | [5] -0.037 | [6] 0.055 | [7] -0.062 | [9] -0.024

GAA (UniProt P10253)
active: [4] -0.513
inactive: [1] -0.006 | [2] 0.098 | [3] -0.047 | [6] 0.097 | [7] -0.15 | [8] -0.117 | [9] 0.089 | [10] -0.043

EHHADH (UniProt Q08426)
inactive: [1] 0.013 | [2] 0.039 | [3] -0.024 | [5] 0.101 | [6] 0.035 | [7] -0.426 | [8] 0.065 | [9] -0.005 | [10] 0.012

FOXL2 (UniProt P58012)
inactive: [2] -0.049 | [3] 0.031 | [5] 0.005 | [6] 0.079 | [7] 0.138 | [9] 0.015

EPS8L2 (UniProt Q9H6S3)
UniProt Q9H6S3, sequence (Q9H6S3 whole entry, looked up): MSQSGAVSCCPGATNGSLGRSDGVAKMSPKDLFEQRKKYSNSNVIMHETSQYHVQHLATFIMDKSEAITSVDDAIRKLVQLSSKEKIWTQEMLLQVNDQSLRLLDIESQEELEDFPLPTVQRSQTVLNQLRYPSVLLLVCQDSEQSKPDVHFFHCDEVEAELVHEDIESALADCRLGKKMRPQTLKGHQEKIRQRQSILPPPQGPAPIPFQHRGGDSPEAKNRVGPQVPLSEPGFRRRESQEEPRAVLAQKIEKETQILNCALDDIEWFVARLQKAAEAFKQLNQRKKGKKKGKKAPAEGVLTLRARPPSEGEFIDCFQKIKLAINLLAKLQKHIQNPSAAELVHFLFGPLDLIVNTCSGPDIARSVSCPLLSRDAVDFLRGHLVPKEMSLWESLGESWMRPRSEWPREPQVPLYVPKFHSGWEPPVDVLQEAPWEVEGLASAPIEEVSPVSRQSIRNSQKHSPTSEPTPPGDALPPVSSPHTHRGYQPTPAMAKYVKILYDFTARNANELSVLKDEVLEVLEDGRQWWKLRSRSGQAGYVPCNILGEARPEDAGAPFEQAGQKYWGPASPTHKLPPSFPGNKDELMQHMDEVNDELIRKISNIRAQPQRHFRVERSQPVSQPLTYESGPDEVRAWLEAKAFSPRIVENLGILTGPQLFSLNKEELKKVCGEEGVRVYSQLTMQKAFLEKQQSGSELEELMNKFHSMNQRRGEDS
inactive: [1] -0.009 | [2] 0.078 | [3] -0.016 | [5] 0.031 | [6] 0.096 | [7] -0.037 | [8] 0.01 | [9] -0.036 | [10] -0.149

EPB41, A0A2R8Y783
inactive: [1] -0.248 | [4] 0.05 | [5] -0.13 | [6] -0.523 | [7] 0.118 | [9] 0.029

GDE1 (UniProt Q9NZC3)
UniProt Q9NZC3, sequence (Q9NZC3 whole entry, looked up): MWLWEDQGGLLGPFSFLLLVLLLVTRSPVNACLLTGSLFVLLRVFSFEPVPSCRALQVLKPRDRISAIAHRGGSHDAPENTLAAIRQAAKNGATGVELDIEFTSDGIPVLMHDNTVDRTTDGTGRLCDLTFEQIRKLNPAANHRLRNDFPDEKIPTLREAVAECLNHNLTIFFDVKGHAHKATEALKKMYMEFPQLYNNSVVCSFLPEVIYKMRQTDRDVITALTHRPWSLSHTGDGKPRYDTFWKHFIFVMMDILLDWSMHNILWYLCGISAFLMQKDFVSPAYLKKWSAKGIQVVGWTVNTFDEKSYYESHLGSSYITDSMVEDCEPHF
inactive: [1] 0.307 | [2] -0.047 | [3] 0.014 | [5] 0.024 | [6] -0.045 | [7] -0.02 | [9] -0.038

FMNL2 isoform 3 (UniProt Q96PY5)
inactive: [2] 0.108 | [3] 0.011 | [5] 0.044 | [8] 0.073 | [9] 0.119 | [10] 0.241

EIF2AK3 (UniProt Q9NZJ5)
UniProt Q9NZJ5, sequence (Q9NZJ5 whole entry, looked up): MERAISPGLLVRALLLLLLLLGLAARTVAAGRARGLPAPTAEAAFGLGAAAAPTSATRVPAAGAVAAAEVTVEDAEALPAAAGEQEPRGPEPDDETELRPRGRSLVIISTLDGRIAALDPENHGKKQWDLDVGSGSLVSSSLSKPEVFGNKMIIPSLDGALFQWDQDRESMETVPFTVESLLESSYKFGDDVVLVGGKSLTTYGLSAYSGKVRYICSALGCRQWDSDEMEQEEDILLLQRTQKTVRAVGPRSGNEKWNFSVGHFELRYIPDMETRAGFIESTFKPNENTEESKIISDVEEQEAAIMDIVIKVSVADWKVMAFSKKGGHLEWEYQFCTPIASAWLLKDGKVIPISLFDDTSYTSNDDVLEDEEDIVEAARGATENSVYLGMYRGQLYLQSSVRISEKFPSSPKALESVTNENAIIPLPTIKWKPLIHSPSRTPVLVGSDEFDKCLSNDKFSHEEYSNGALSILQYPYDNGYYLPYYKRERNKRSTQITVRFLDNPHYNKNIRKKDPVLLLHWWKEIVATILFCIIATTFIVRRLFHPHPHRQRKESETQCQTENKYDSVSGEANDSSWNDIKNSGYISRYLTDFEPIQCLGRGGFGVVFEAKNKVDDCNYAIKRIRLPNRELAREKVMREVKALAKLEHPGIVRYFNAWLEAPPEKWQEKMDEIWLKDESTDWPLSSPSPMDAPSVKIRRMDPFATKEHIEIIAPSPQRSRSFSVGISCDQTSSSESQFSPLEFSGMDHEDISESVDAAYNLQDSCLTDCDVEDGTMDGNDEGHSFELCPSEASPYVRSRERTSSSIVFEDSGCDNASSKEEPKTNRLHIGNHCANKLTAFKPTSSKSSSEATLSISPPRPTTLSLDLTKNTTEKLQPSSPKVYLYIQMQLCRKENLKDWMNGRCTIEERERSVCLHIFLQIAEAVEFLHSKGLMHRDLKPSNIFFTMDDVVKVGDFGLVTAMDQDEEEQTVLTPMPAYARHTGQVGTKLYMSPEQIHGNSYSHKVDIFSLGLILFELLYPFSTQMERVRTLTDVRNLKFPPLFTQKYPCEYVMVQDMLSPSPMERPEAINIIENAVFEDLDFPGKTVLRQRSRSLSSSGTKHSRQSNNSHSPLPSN
inactive: [1] 0.281 | [2] -0.369 | [3] 0.28 | [5] 0.104 | [8] -0.128 | [9] -0.197 | [10] 0.001

EIF2B4 (UniProt Q9UI10)
inactive: [2] 0.006 | [3] -0.004 | [4] 0.03 | [5] -0.058 | [6] 0.114 | [7] -0.1 | [8] -0.039 | [9] -0.008 | [10] 0.074
